Bioassay records as filed in PubChem.
The list is not random: actives were taken first. Their share in the collection is about 0.96%.
HDAC3 inh: inhibitors of human histone deacetylase 3; inhibition, % at 8.3 µM; recombinant HDAC3, fluorogenic peptide/trypsin coupled, fluorescence; 0.15% of 320,000 active; AID 2718; in the data active = inhibition above about 26%, passing the limit was not always enough; inconclusive = no clear call, values can overlap the other calls
Target sequence (O15379 whole entry, looked up): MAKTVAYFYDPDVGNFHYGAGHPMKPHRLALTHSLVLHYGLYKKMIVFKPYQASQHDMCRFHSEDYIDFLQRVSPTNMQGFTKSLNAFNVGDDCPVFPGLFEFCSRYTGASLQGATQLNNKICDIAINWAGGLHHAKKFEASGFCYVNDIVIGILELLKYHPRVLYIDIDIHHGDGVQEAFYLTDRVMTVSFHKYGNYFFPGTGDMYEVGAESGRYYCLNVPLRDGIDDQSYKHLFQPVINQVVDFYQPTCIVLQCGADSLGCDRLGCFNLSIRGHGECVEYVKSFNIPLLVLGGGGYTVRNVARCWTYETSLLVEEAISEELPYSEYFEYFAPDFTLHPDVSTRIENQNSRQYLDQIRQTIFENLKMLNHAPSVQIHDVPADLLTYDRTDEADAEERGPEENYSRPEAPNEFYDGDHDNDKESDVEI
Rtt109 HAT inh: inhibitors of Candida albicans Rtt109/Vps75 histone acetyltransferase; inhibition, % at 34.9 µM; purified Rtt109/Vps75, ThioGlo CoA-SH fluorescence, 4 h; 0.16% of 330,000 active; AID 540336; Q5AAJ8;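 active = inhibition of at least 50% in every replicate; inconclusive = best replicate reaches 50% inhibition but some replicates fall short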
beta cell repl: inducers of beta-cell replication in MIN6 cells; MIN6 cells proliferation, ATPlite luminescence, 48 h; cells starved in 0.2% serum; 100% = growth in 10% serum; proliferation, % at 10 µM; 0.29% of 330,000 active; AID 2380;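 active = compounds whose signal lies at least 3.5 SD above the mean of all wells on their plate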;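 note: 0% = DMSO-treated cells in low-serum medium and 100% = 10% serum control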
V-ATPase pHluor: yeast V-ATPase proton transport regulation by pHLuorin | S. cerevisiae, pHLuorin cytosolic pH fluorescence | response, % at 10 µM | 0.37% of 350,000 active | AID 504577; in the data active = response mostly above about 7.3%, no sharp cut-off; inactive = mostly below about 5.4%; note: actives read high
DAGLB inhibitor: blocks human DAGLB lipase activity; Q8NCG7; HEK293T DAGLB membrane lysate, EnzChek fluorogenic substrate; inhibition, % at 5.17 µM; 0.059% of 340,000 active; in the data active = inhibition above about 34%;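 note: 0% = enzyme with vehicle and 100% = wells lacking enzyme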
DAGLB confirm: DAGLB (human) inhibition, confirmation screen; shares compounds with DAGLB inhibitor; HEK293T DAGLB membrane lysate, EnzChek fluorogenic substrate; inhibition, % at 5.17 µM; 73% of 190 active;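 active = mean inhibition over triplicate wells above a set limit taken from the primary lipase screen, cut at about 34% in these data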;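 note: 0% = DAGLB with DMSO and 100% = wells lacking DAGLB enzyme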
The depositor's hits bear a star; ? = inconclusive; . = no result given.

SMILES	HDAC3 inh	Rtt109 HAT inh	beta cell repl	V-ATPase pHluor	DAGLB inhibitor	DAGLB confirm
O=C(NC(C(=O)N/N=C/c1cccc2ccccc12)c1n[nH]c(=O)c2ccccc12)c1ccccc1 (stereo not given)	12	9	-5	3	39*	40*
Cc1ccc2cc(C=O)c(N(C)C)nc2c1	2	5	0	-7	-1	.
Cc1cc(N=Nc2ccccc2)c(NCC(O)C(O)C(O)CO)cc1C (stereo not given)	15	9	1	-6	45*	43*
CCOC(=O)C(=CNc1cccc(C)c1C)C(=O)OCC	3	-3	0	6	-8	.
COC(=O)c1ccccc1NCc1cc(=O)oc2cc(O)c(O)cc12	-48	-13	-3	4	48*	34*
O=c1cc(-c2ccccc2Cl)oc2c(NS(=O)(=O)c3cc(Cl)cc(Cl)c3O)ccc(O)c12	0	-2	-7	11	41*	38*
CC(C)CNc1nc(N)c([N+](=O)[O-])c(NCC2CCCO2)n1 (stereo not given)	7	-5	3	0	1	.
C1=C(c2ccccc2)Nc2ncnn2C1c1ccccc1 (stereo not given)	20	-391	6	1	0	.
COCCCNc1nc(N)c([N+](=O)[O-])c(NCc2ccccc2)n1	8	-2	0	0	-3	.
C/C(=N\NC(=O)c1nnn(-c2nonc2N)c1-c1cccs1)c1cccc(O)c1	6	26	1	2	-2	.
O=C(C1CCN(S(=O)(=O)c2cccs2)CC1)N1CCN(Cc2ccccc2)CC1	-3	-9	-2	-1	0	.
CC(=O)Nc1ccc(C=NNc2ccc(S(=O)(=O)Nc3ccccc3C(=O)O)cc2[N+](=O)[O-])cc1	13	-2	-2	-2	37*	56*
CCN(CC)c1ccc(N=Nc2nn(C)c(C)c2[N+](=O)[O-])cc1	-16	0	-3	-1	44*	46*
CCc1ccc(NC(=S)Nc2ccc(S(=O)(=O)Nc3ncccn3)cc2)cc1	4	2	-6	-2	54*	-1
CCN(CCCNc1cc2c(c(N)c1S(=O)(=O)O)C(=O)c1ccccc1C2=O)c1ccccc1	.	.	.	1	36*	39*
CN(C)c1ccc(N=Nc2ccccc2C(=O)OCC(=O)NCC2CCCCC2)cc1	21	5	-3	-2	39*	43*
COc1cccc(S(=O)(=O)N2CCOCC2)c1	-5	11	-2	-1	-2	.
COc1ccc(OC)c(-c2nc(CN3CCCCC3c3cccnc3)c(C)o2)c1 (stereo not given)	0	.	6	0	2	.
Cc1coc2c1C(=O)C(=O)c1c-2ccc2c1CCCC2(C)C	4	4	-6	2	53*	58*
COc1ccc(S(=O)(=O)/N=C2\C=C(Nc3ccc(O)cc3)C(=O)c3ccccc32)cc1	20	8	-4	0	55*	50*
COc1ccc2nc(-n3c(O)c(C4=c5ccccc5=NC4=O)[nH]c3=S)sc2c1	-1	.	.	-8	52*	80*
COc1ccccc1/C=N\Nc1ccccc1[N+](=O)[O-]	1	-2	-2	-5	35*	37*
CC1(C)CCCN(C(=O)c2ccc3c(c2NCCO)C(=O)c2ccccc2C3=O)C1	-6	16	-1	0	41*	45*
O=C(NCC(=O)N(c1cccnc1)C(C(=O)NC1CCCC1)c1ccco1)c1cccs1 (stereo not given)	-2	-1	0	2	-2	.
CC(=O)NC(Cc1ccccc1)C(=O)N1CCN(C(=O)c2ccco2)CC1 (stereo not given)	2	-4	-2	-5	2	.
SMILES	HDAC3 inh	Rtt109 HAT inh	beta cell repl	V-ATPase pHluor	DAGLB inhibitor	DAGLB confirm
COCCNC(=O)C(c1ccc(F)cc1)N(Cc1ccccc1)C(=O)CCC(=O)Nc1ccccn1 (stereo not given)	6	-4	0	-1	0	.
O=C(O)c1ccccc1NS(=O)(=O)c1ccc(NNC(=S)Nc2ccc(OC(F)F)cc2)c([N+](=O)[O-])c1	.	38	.	3	52*	67*
CCOC(=O)/C=C/c1ccc2c(c1)S(=O)(=O)N(Cc1ccc(OC)cc1)[C@H]2CC(=O)OCC	2	1	-8	0	-6	.
COC(=O)c1cc2c(-c3ccccc3)cc3ccccn3c-2c1C(=O)OC	7	-2	-5	2	37*	30
CN(C)c1ccc(N=Nc2ccc(S(=O)(=O)O)cc2)c2ccccc12	13	40	-3	3	48*	52*
CCCOc1ccc(C(=O)NNC(=S)NC(=O)c2cc(-c3ccc(Cl)cc3)nc3ccccc23)cc1	4	9	-4	-1	39*	90*
COc1ccc(C2/C=C\CN(C(=O)c3ccc(C)cc3)[C@H](Cc3ccccc3)C(=O)N2Cc2ccc(F)cc2)cc1 (stereo not given in full)	-18	4	-7	-2	40*	39*
CCOc1ccc(CN(C)C(=O)[C@H](C)NC(=O)c2ccco2)cc1OC	-4	0	-1	-1	-1	.
CC1=NN(c2ccccc2)C(=O)C1N=Nc1ccc(N)cc1 (stereo not given)	6	17	-3	2	35*	38*
COc1ccccc1N=Nc1nc(-c2ccccc2)c(-c2ccccc2)[nH]1	6	4	.	2	40*	50*
CN1CCN(c2nc(-c3ccco3)cc(C(F)(F)F)n2)CC1	-1	12	1	0	-1	.
COc1ccc(N/C=C2\C(=O)CCc3c2oc2cc(Cl)c(O)c(Cl)c32)cc1	0	-3	-4	2	36*	38*
COC(=O)c1c(C)c2c(C)cc3ccccn3c-2c1C(=O)OC	10	-49	-4	1	0	.
O=C(NCCc1ccc(Cl)cc1)c1cnccn1	1	-12	-2	6	0	.
COc1ccc(N2CC(C(=O)Nc3nnc(SCCC4OCCO4)s3)CC2=O)cc1 (stereo not given)	-6	3	1	1	3	.
COc1ccc(C(=O)NCc2nnc(SCC(=O)Nc3cc(OC)ccc3OC)o2)cc1	4	11	-6	1	-1	.
O=C(c1nnsc1S(=O)(=O)c1ccc(Cl)cc1)N1CCOCC1	.	-8	-5	2	-15	.
CC1CCCCC1NC(=O)CN1C(=O)COc2ccccc21 (stereo not given)	-2	4	-2	2	0	.
CCCCCCCCCCC[C@@H](C[C@@H]1OC(=O)[C@H]1CCCCCC)OC(=O)[C@H](CC(C)C)NC=O	1	1	-8	1	49*	86*
Cc1c(C(=O)NCc2nnc(-c3ccccc3)o2)oc2c(F)cccc12	7	2	-5	0	-10	.
CCN(Cc1ccccc1)c1ccc(N=Nc2nn(C)c(C)c2[N+](=O)[O-])cc1	10	6	-3	5	59*	56*
